Among the test systems are MOLT-4 leukemia; SR leukemia; RPMI-8226 leukemia; OVCAR-8 ovarian; OVCAR-5 ovarian; OVCAR-4 ovarian; SK-OV-3 ovarian; IGROV1 ovarian; OVCAR-3 ovarian; HS 578T breast; NCI/ADR-RES ovarian; T-47D breast; BT-549 breast; MDA-MB-435 melanoma; SW-620 colon; MCF7 breast; HCT-116 colon; HCC-2998 colon; KM12 colon.
Holding throughout (assay): NCI-60 one-dose screen, 48 h (100 = growth as untreated, 0 = no growth, -100 = all killed)
Common to all, as to settings: 10 µM unless noted

Consider 8 compounds from PubChem BioAssay (NCI).

The panel holds about 83,000 compounds, 20% with a hit somewhere; the sample as a whole holds those more often.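 Method: cells in 96-well plates; compound added at one concentration; 48 h incubation; percent growth measured; values under 10 scored active.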 A number with no mark means an inactive call. Calls of active or inactive are those of the source.

Regarding `Cc1sc2c(c1C)C(c1ccc(Cl)cc1)=N[C@@H](CC(=O)OC(C)(C)C)c1nnc(C)n1-2`, the growth was 48.3% with MOLT-4 leukemia; 19.2% with SR leukemia; 23.5% with RPMI-8226 leukemia; 53% with OVCAR-8 ovarian; 45.4% in the test with OVCAR-5 ovarian; 42.6% in the test on OVCAR-4 ovarian. Moreover, the growth is 39.3% with SK-OV-3 ovarian; 31.4% in the test on IGROV1 ovarian; 20% in the test with OVCAR-3 ovarian; -4.04% (active) with HS 578T breast; 34.2% with NCI/ADR-RES ovarian; 51.9% with T-47D breast. The growth in the test with BT-549 breast is 58.5%; with MDA-MB-435 melanoma it was 30%; in the test on SW-620 colon it was 52.4%; in the test on MCF7 breast it was 19.1%; in the test on HCT-116 colon it was 31%; with HCC-2998 colon, 19.1%. Also, the growth in the test with KM12 colon was 40.7%.
With `Nc1nnnc2nc[nH]c12`, the growth in the test on MOLT-4 leukemia is 8.9% (active); with SR leukemia, 5.26% (active); in the test with RPMI-8226 leukemia, -11.4% (active); with OVCAR-8 ovarian, 11.5%; with OVCAR-5 ovarian, -3.28% (active); with OVCAR-4 ovarian it was 27.4%. Besides, the growth in the test on SK-OV-3 ovarian was -1.85% (active); in the test with IGROV1 ovarian, 8.3% (active); in the test on OVCAR-3 ovarian, 27.6%; in the test on HS 578T breast it was 8.71% (active); in the test on NCI/ADR-RES ovarian it was 0.552% (active); in the test with T-47D breast, -26.6% (active). The growth in the test on BT-549 breast was 43.8%; with MDA-MB-435 melanoma it was -11.8% (active); in the test on SW-620 colon, 11%; in the test with MCF7 breast, 15.3%; in the test on HCT-116 colon, -11.8% (active); with HCC-2998 colon it was 17.1%. Besides, the growth in the test on KM12 colon is 25.6%.
With `COC(=O)[C@@H](C)C[C@H](Cc1ccccc1)NC(=O)c1csc([C@@H](C[C@H](C(C)C)N(C)C(=O)C2(NC(=O)[C@H]3CCCCN3C)CCC2)OC(C)=O)n1`, the growth is 5.46% (active) in the test on MOLT-4 leukemia; 5.54% (active) with SR leukemia; 13.5% with RPMI-8226 leukemia; 27.2% in the test with OVCAR-8 ovarian; 24% with OVCAR-5 ovarian; 50% in the test on OVCAR-4 ovarian. The growth in the test on SK-OV-3 ovarian is 28.7%; with IGROV1 ovarian, 23.2%; in the test on OVCAR-3 ovarian, -6.95% (active); in the test on HS 578T breast, 13%; with NCI/ADR-RES ovarian, 46.5%; in the test with T-47D breast, 50.1%. Further, the growth was 11.6% in the test on BT-549 breast; -25.3% (active) with MDA-MB-435 melanoma; 23% with SW-620 colon; 21.9% with MCF7 breast; 3.39% (active) in the test on HCT-116 colon; 12.4% in the test with HCC-2998 colon. In addition, in the test with KM12 colon, the growth is 5.71% (active).
Turning to `COc1ccc(C2=N[C@@H](Cc3ccccc3)C(=O)Nc3ccsc32)cc1`, the growth with MOLT-4 leukemia was 35.7%; in the test with SR leukemia, 8.97% (active); with RPMI-8226 leukemia, 41.7%; with OVCAR-8 ovarian it was 70.4%; in the test with OVCAR-5 ovarian it was 84.1%; in the test with OVCAR-4 ovarian, 69.9%. The growth is 67.4% in the test on SK-OV-3 ovarian; 66% with IGROV1 ovarian; 3.83% (active) in the test with OVCAR-3 ovarian; 65.4% in the test on HS 578T breast; 28.4% in the test on NCI/ADR-RES ovarian; 61.1% with T-47D breast. Besides, the growth is 51.7% with BT-549 breast; -15.7% (active) in the test on MDA-MB-435 melanoma; 37.6% in the test with SW-620 colon; 24.1% in the test with MCF7 breast; 27.5% with HCT-116 colon; 81.5% in the test on HCC-2998 colon. In addition, the growth in the test on KM12 colon was 39.1%.
On to `COC(=O)[C@@H](C)C[C@H](Cc1ccccc1)NC(=O)c1csc([C@@H](C[C@H](C(C)C)N(C)C(=O)[C@@H](NC(=O)[C@H]2CCCCN2C)C2CC2)OC(C)=O)n1`, for which the growth in the test on MOLT-4 leukemia was 15.3%; in the test with SR leukemia, 2.03% (active); in the test on RPMI-8226 leukemia it was 34.9%; in the test with OVCAR-8 ovarian it was 22.2%; in the test on OVCAR-5 ovarian, 73%; with OVCAR-4 ovarian it was 57.4%. The growth in the test with SK-OV-3 ovarian is 21.9%; in the test on IGROV1 ovarian it was 30.8%; in the test with OVCAR-3 ovarian it was -4.55% (active); with HS 578T breast, 35.7%; in the test on NCI/ADR-RES ovarian, 8.28% (active); with T-47D breast, 73%. Besides, the growth is -30.6% (active) in the test on BT-549 breast; -12.1% (active) with MDA-MB-435 melanoma; 48.4% with SW-620 colon; 16.3% with MCF7 breast; 7.53% (active) in the test with HCT-116 colon; 15.9% in the test on HCC-2998 colon. Besides, the growth with KM12 colon was 5.07% (active).
For `COc1ccc(C(O)(C(=O)O)c2ccc(OC)cc2)cc1`, the growth in the test with MOLT-4 leukemia was 87.1%; in the test with SR leukemia, 102%; in the test on RPMI-8226 leukemia it was 78.2%; with OVCAR-8 ovarian, 93.3%; in the test on OVCAR-5 ovarian, 103%; in the test on OVCAR-4 ovarian, 97.8%. Also, the growth is 99.1% in the test with SK-OV-3 ovarian; 87.5% with IGROV1 ovarian; 106% with OVCAR-3 ovarian; 94.6% in the test on HS 578T breast; 97.8% with NCI/ADR-RES ovarian; 76.4% in the test with T-47D breast. Further, the growth is 106% in the test on BT-549 breast; 102% in the test with MDA-MB-435 melanoma; 95.2% in the test with SW-620 colon; 88.6% with MCF7 breast; 83.2% with HCT-116 colon; 90.6% in the test on HCC-2998 colon. Also, in the test on KM12 colon, the growth was 87.7%.
On to `C=CC1=C[C@@H]2[C@@H]3O[C@]4(CC[C@H](O4)[C@@H](C)C[C@@H](O)C3=O)C[C@H](O)C3=NCC[C@@]32CC1`, for which the growth was 0.671% (active) with MOLT-4 leukemia; 2.4% (active) with SR leukemia; -15.9% (active) in the test with RPMI-8226 leukemia; -12.3% (active) in the test on OVCAR-8 ovarian; -24% (active) with OVCAR-5 ovarian; -38.8% (active) in the test on OVCAR-4 ovarian. In addition, the growth was -4.99% (active) in the test on SK-OV-3 ovarian; -28.4% (active) in the test on IGROV1 ovarian; -30.7% (active) in the test on OVCAR-3 ovarian; -29.6% (active) with HS 578T breast; -15.3% (active) in the test with NCI/ADR-RES ovarian; -14.6% (active) in the test on T-47D breast. For the same compound, the growth in the test with BT-549 breast is -31.9% (active); in the test on MDA-MB-435 melanoma, -92.9% (active); with SW-620 colon it was -11.3% (active); in the test with MCF7 breast, -11.8% (active); in the test on HCT-116 colon it was -22.8% (active); with HCC-2998 colon, -81.2% (active). The growth with KM12 colon was -33.4% (active).
Take `COc1cc(C=Nc2cc(Cl)cc(Cl)c2)ccc1N(CCCl)CCCl`: the growth in the test on MOLT-4 leukemia was 58.9%; in the test on SR leukemia, 41.2%; with RPMI-8226 leukemia, 75%; with OVCAR-8 ovarian, 90.5%; with OVCAR-5 ovarian it was 105%; in the test with OVCAR-4 ovarian it was 99.5%. In addition, the growth with SK-OV-3 ovarian is 91.1%; in the test on IGROV1 ovarian it was 56.7%; in the test with OVCAR-3 ovarian, 91.1%; with HS 578T breast, 93.5%; in the test on NCI/ADR-RES ovarian, 85.2%; with T-47D breast, 95.4%. Moreover, the growth in the test on BT-549 breast is 85.4%; in the test with MDA-MB-435 melanoma, 95.5%; in the test with SW-620 colon it was 75.5%; in the test with MCF7 breast it was 84.2%; in the test with HCT-116 colon, 90.4%; in the test on KM12 colon, 51.1%.
